Source: PubChem BioAssay
Active and inactive are the calls of the source.

target: NADPH oxidase 4 (Homo sapiens) (UniProt Q9NPH5); test: compounds shifting NOX4 Amplex Red fluorescence – cell-based, HEK293-NOX4, tetracycline-induced, NOX inhibitor project, primary screen (AID 1160); conditions: HEK293-NOX4, Amplex Red H2O2 fluorescence, 45 min; higher = more signal, called active from +8 up or from −8 down
Sequence (Q9NPH5 whole entry, looked up): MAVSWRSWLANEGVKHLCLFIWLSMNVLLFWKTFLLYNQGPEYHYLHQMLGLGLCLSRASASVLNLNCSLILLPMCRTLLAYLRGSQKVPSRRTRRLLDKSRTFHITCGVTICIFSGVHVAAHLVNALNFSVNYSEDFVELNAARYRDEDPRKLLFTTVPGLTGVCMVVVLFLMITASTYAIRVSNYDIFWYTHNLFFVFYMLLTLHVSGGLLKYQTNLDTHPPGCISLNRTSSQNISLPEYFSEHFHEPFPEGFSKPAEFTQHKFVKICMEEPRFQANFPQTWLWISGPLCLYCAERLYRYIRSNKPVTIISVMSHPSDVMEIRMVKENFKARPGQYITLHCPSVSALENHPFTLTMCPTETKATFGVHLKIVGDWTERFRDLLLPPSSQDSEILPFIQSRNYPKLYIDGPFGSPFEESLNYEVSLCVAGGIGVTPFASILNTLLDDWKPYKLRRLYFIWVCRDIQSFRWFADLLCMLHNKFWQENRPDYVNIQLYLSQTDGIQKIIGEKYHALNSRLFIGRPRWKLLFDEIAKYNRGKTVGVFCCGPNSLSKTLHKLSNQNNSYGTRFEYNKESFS

z-score, inactive:
CCOC(=O)[C@H](Cc1ccccc1)NC(=O)CCC1CC(OC(=O)NCc2ccc3c(c2)OCO3)CC2(CCCC(COC(=O)NCCOC)O2)O1 (stereo partly specified) -0.931
CCOC(=O)[C@H](Cc1ccccc1)NC(=O)CCC1CC(OC(=O)NCc2ccc3c(c2)OCO3)CC2(CCCC(COC(=O)NCCCN3CCCC3=O)O2)O1 (stereo partly specified) 0.689
COC(=O)[C@H](C)NC(=O)CCC1CC(OC(=O)NCCc2ccc(F)cc2)CC2(CCCC(COC(=O)NCCOc3ccccc3)O2)O1 (stereo partly specified) 0.622
O=C1CCCC=C1C(O)C1CCCCC1 (stereo unspecified) -0.419
CCOC(=O)NN=C1C[C@@H](O)[C@@H](O)[C@@H]2[C@@H]3C(=O)N(c4ccc(F)cc4F)C(=O)[C@@H]3CC[C@H]12 -1.81
CC(=O)OC[C@H]1O[C@H](CC=NO[C@@H](C)c2cc(-c3c(C)cc(C)cc3C)no2)C=C[C@@H]1OC(C)=O -0.444
CCOC(=O)CCN1C(=O)[C@H]2[C@H]3[C@H](O)[C@H](O)CC(=NO[C@@H]4O[C@H](CO)[C@@H](O)[C@H](O)[C@H]4O)[C@H]3CC[C@H]2C1=O 0.451
CCOC(=O)[C@H](CC(C)C)NC(=O)CCC1CC(OC(=O)NCCc2ccc(F)cc2)CC2(CCCC(COC(=O)NCc3cccc(C(F)(F)F)c3)O2)O1 (stereo partly specified) 0.703
C[C@H]1CC[C@@H](C(=O)O)N[C@@H]1c1cccc(N2CCCC2=O)c1 0.00437
CC(=O)OC[C@H]1O[C@@H](ON=C2[C@H]3CCn4c(=O)n(-c5ccccc5)c(=O)n4[C@H]3[C@H](O)[C@@H]3O[C@H]23)[C@H](OC(C)=O)[C@@H](OC(C)=O)[C@@H]1OC(C)=O -0.47
CCOC(=O)[C@H](CC(C)C)NC(=O)CCC1CC(OC(=O)NCCc2ccc(F)cc2)CC2(CCCC(COC(=O)NCCCN3CCCC3=O)O2)O1 (stereo partly specified) 0.775
CC(CCC(=O)OC[C@H]1O[C@H](C#Cc2ccccc2)C=C[C@@H]1Oc1ccc(C)cc1)=NOC[C@@H](C)[C@H](OCc1ccccc1)C(C)C 1.16
CCOC(=O)[C@H](Cc1ccccc1)NC(=O)CCC1CC(OC(=O)NCc2cccc3ccccc23)CC2(CCCC(COC(=O)NCCc3ccccc3OC)O2)O1 (stereo partly specified) 1.15
COC(=O)[C@H](C)NC(=O)CCC1CC(OC(=O)NCCc2ccc(F)cc2)CC2(CCCC(COC(=O)NCCc3ccccc3OC)O2)O1 (stereo partly specified) 0.369
CCOC(=O)NN=C1C[C@@H](O)[C@@H](O)[C@@H]2[C@@H]3C(=O)N(C[C@@H]4CCCO4)C(=O)[C@@H]3CC[C@H]12 0.433
CON=C1c2cc(OC)ccc2O[C@H](c2cccc(OC)c2)[C@H]1O -0.406
COC(=O)[C@H](C)NC(=O)CCC1CC(OC(=O)NCc2ccc3c(c2)OCO3)CC2(CCCC(COC(=O)NCCC(C)C)O2)O1 (stereo partly specified) 0.437
C[C@H]1C=CCC(=O)OC[C@H](C)C(=O)N2CCC[C@H]2C(=O)OC1 0.515
CCCNC(=O)OC[C@H]1O[C@H](CCON=C2C[C@@H](O)[C@@H](O)[C@@H]3[C@@H]4C(=O)N(CC)C(=O)[C@@H]4CC[C@@H]23)C=C[C@@H]1Oc1ccc(OC)cc1 0.471
COC(=O)[C@@H]1CC[C@H](C)[C@@H](c2ccc(C)cc2)N1C(=O)c1ccc(C=NO[C@@H](C)c2cc(-c3c(C)cc(C)cc3C)no2)cc1 0.945
CC(C)(C)N1C(=O)[C@H]2[C@H]3[C@H](O)[C@H](O)CC(=NNC(=O)OCc4ccccc4)[C@H]3CC[C@H]2C1=O -0.074
CO[C@@H]1COC(=O)CC=C[C@H](C)[C@H](OC)COC(=O)[C@@H]2CCCN2C(=O)CC=C[C@H]1C -0.686
Cc1cc2c(nc1C)CCCCN2CC(O)CN1CCCc2nc(-c3ccc(Br)cc3)ccc21 (stereo unspecified) 0.175
COc1ccc(O[C@H]2C=C[C@@H](C#Cc3ccccc3)O[C@@H]2CO)cc1 -0.196
C#CCCCON=C1C[C@@H](O)[C@@H](O)[C@@H]2[C@@H]3C(=O)N(C[C@@H]4CCCO4)C(=O)[C@@H]3CC[C@H]12 -1.68
O=C1[C@H]2[C@H]3[C@H](O)[C@H](O)CC(=NO[C@@H]4O[C@H](CO)[C@@H](O)[C@H](O)[C@H]4O)[C@@H]3CC[C@H]2C(=O)N1c1cccc(Oc2ccccc2)c1 1.02
